Data: PubChem BioAssay (Tox21)
Results filed as inconclusive are left out. Calls of active or inactive are those of the source. Unless noted, calls come from the whole dose curve.

How the values were obtained:
[1] = Nuclear factor erythroid 2-related factor 2/antioxidant responsive element (Nrf2/ARE) small molecule agonists: qHTS cell viability counter screen in human keratinocytes (AID 1919968; active = well fitted curve in the direction sought with a large enough effect in the repeat runs; an effect the other way counts as inactive or inconclusive; note: nearly all actives have a fitted effect of over 55% in size)
In short: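 Stably transfected HaCaT (KeratinoSens), 1,500/well. Test agents in DMSO were applied for 23 h, 37 C/5% CO2. CellTiter-Fluor was incubated 1 h before the fluorescence read.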

[2] = Nuclear factor erythroid 2-related factor 2/antioxidant responsive element (Nrf2/ARE) small molecule agonists: luciferase reporter gene qHTS assay in human keratinocytes (AID 1919969); note: nearly all actives have a fitted effect of over 35% in size; note: potency is the fitted concentration of half-maximal effect
[3] = biological target: Gonadotropin-releasing hormone receptor (Homo sapiens) (UniProt P30968); assay: Human gonadotropin-releasing hormone receptor (GnRHR) small molecule agonists, calcium flux assay in GnRHR-HEK293 cells (AID 1920063); note: nearly all actives have a fitted effect of over 35% in size
Sequence of Gonadotropin-releasing hormone receptor (Homo sapiens) (P30968 whole entry, looked up): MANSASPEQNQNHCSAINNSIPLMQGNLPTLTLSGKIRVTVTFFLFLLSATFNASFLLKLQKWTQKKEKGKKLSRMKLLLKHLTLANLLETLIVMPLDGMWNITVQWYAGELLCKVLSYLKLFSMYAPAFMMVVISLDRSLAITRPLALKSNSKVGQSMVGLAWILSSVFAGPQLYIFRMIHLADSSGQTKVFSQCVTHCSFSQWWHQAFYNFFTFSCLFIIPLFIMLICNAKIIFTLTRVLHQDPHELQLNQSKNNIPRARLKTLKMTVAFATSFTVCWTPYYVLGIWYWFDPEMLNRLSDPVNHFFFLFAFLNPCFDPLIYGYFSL
In short: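 Stable human GnRHR HEK293 line. 18 h plating, then calcium dye for 1 h at 37 C. Agonist-mode compound addition from DMSO stocks; fluorescence monitored 3 min.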

[4] = biological target: KiSS-1 receptor (Homo sapiens) (UniProt Q969F8); assay: Human kisspeptin (KISS1R) small molecule agonists, calcium flux assay in KISS1R-HEK293 cells (AID 1920064; active = well fitted curve in the direction sought with a large enough effect in the repeat runs; an effect the other way counts as inactive or inconclusive)
Sequence of KiSS-1 receptor (Homo sapiens) (Q969F8 whole entry, looked up): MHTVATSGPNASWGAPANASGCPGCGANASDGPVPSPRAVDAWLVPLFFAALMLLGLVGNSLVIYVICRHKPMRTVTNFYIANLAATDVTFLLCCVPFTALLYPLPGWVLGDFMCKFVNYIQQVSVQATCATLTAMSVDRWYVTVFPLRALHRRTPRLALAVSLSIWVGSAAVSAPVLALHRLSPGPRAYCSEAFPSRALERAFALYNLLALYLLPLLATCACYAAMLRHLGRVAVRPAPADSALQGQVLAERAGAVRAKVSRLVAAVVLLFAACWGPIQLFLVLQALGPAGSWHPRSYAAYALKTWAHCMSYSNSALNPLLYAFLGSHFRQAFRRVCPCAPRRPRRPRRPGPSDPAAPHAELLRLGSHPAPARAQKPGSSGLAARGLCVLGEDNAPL
In short: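 After overnight (18 h) culture at 37 C/5% CO2, human KISS1R-HEK293 cells received calcium dye for 1 h, then test compound; emission at 540 nm (excitation 480 nm) was tracked for 3 min.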

[5] = G protein-coupled receptor (GPCR) small molecule agonists, calcium flux assay: HEK293 wild type cell line counter screen (AID 1920065)
In short: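 Following 18 h incubation at 37 C/5% CO2, plates got calcium dye for 1 h; compounds, ATP or DMSO were then pinned in and fluorescence followed kinetically (480/540 nm).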

[6] = p53 small molecule agonists, cell-based qHTS assay with human liver microsomes: qHTS cell viability counter screen (AID 1963579); note: nearly all actives have a fitted effect of over 45% in size; note: potency is the fitted concentration of half-maximal effect
In short: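 Metabolically activated exposure: compounds, human liver microsomes and NADPH (0.5 mg/mL final apiece) were added to p53RE-bla cells seeded 5 h earlier, left 16 h at 37 C, and then assessed for viability by CellTiter-Glo luminescence.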

[7] = p53 small molecule agonists, cell-based qHTS assay with rat liver microsomes: qHTS cell viability counter screen (AID 1963580); note: nearly all actives have a fitted effect of over 45% in size
In short: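 Cytotoxicity counter screen: intracellular ATP measured by CellTiter-Glo luminescence in the same wells as the beta-lactamase reporter read, on HCT-116 p53RE-bla cells exposed 16 h at 37 C to compounds with rat liver microsomes and NADPH, each 0.5 mg/mL final.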

[8] = p53 small molecule agonists, cell-based qHTS assay: qHTS cell viability counter screen (AID 1963581); note: nearly all actives have a fitted effect of over 45% in size
In short: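 qHTS counter screen: 16 h compound exposure at 37 C of p53RE-bla HCT-116 cells (4,000 per well, seeded 5 h prior), cell viability by ATP luminescence.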

[9] = biological target: 5-hydroxytryptamine receptor 2A (Homo sapiens) (UniProt P28223); assay: 5-hydroxytryptamine receptor 2A (HTR2A) small molecule antagonists, cell-based qHTS assay (AID 1963586); note: nearly all actives have a fitted effect of over 45% in size; note: potency is the fitted concentration of half-maximal effect
Sequence of 5-hydroxytryptamine receptor 2A (Homo sapiens) (P28223 whole entry, looked up): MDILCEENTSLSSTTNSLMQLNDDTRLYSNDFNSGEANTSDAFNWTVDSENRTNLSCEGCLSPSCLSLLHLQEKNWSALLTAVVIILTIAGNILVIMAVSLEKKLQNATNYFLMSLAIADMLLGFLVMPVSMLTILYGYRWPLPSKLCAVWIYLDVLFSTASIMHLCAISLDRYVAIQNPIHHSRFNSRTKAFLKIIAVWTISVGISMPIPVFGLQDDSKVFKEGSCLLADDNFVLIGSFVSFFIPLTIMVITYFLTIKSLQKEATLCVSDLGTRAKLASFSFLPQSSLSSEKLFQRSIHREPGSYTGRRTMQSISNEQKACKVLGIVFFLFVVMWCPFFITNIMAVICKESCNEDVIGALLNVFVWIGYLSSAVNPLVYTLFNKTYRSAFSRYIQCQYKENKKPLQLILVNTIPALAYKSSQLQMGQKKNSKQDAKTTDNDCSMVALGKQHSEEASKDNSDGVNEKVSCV
In short: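 CHO cells stably expressing human HTR2A were plated for 18 h at 37 C, then loaded with calcium dye for 1 h. Compounds were preincubated 5 min at room temperature before DOI (4 nM solution) was added. Kinetic fluorescence was read for 3 min.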

[10] = biological target: 5-hydroxytryptamine receptor 2A (Homo sapiens) (UniProt P28223); assay: 5-hydroxytryptamine receptor 2A (HTR2A) small molecule agonists, cell-based qHTS assay (AID 1963587); note: nearly all actives have a fitted effect of over 30% in size; note: potency is the fitted concentration of half-maximal effect
In short: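 CHO cells stably expressing human HTR2A, plated 18 h, loaded with calcium dye 1 h at 37 C. Agonist mode: compounds added and intracellular calcium fluorescence recorded kinetically for 2 min at 1 sec intervals.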

[11] = biological target: Muscarinic acetylcholine receptor M1 (Homo sapiens) (UniProt P11229); assay: Cholinergic receptor muscarinic 1 (CHRM1) small molecule antagonists, cell-based qHTS assay (AID 1963588); note: nearly all actives have a fitted effect of over 40% in size
Sequence of Muscarinic acetylcholine receptor M1 (Homo sapiens) (P11229 whole entry, looked up): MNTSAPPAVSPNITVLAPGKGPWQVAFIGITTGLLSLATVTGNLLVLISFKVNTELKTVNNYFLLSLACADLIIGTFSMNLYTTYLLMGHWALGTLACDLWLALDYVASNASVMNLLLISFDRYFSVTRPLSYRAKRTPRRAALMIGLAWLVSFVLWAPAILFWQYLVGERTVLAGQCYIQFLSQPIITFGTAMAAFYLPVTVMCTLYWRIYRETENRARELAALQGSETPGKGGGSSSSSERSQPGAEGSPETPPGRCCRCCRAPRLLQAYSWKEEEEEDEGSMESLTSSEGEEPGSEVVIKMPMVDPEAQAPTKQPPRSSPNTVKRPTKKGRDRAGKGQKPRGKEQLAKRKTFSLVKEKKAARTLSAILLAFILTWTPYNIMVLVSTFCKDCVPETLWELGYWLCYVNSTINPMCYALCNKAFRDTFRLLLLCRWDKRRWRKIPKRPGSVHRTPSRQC
In short: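 Compounds were tested at 15 concentrations in three independent runs. Dye-loaded CHRM1-CHO cells were exposed 5 min at room temperature before stimulation by acetylcholine added at 50nM. Intracellular calcium was read kinetically on FDSS for 3 min.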

[12] = biological target: Muscarinic acetylcholine receptor M1 (Homo sapiens) (UniProt P11229); assay: Cholinergic receptor muscarinic 1 (CHRM1) small molecule agonists, cell-based qHTS assay (AID 1963589); note: nearly all actives have a fitted effect of over 35% in size
In short: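 Kinetic fluorescence (1 s intervals) of calcium-sensitive dye in human M1 CHO cells after compound addition; cells pre-incubated 18 h at 37 C/5% CO2 and dye-loaded 1 h.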

[13] = cAMP Responsive Elements (CRE) small molecule agonists, cell-based qHTS assay (AID 1963590)
In short: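 Test agents in DMSO were incubated 3 h at 37 C/5% CO2 with CRE-bla HEK 293T cells seeded 18 h earlier; LiveBLAzer B/G FRET substrate was added and read after 2 h at room temperature.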

[14] = cAMP Responsive Elements (CRE) small molecule antagonists, cell-based qHTS assay (AID 1963591; active = well fitted inhibition curve with a large enough effect in the signal ratio in the repeat runs, not every such curve was filed as active; the % refers to the signal ratio)
In short: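 Reporter line CRE-bla HEK 293T in dialyzed-FBS DMEM; cells preincubated 18 h, treated 3 h with compound plus NKH477 (0.25 uM final); LiveBLAzer FRET, 2 h RT.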

[15] = biological target: D(2) dopamine receptor (Homo sapiens) (UniProt P14416); assay: Dopamine D2 receptor (DRD2) small molecule antagonists, cell-based qHTS assay (AID 1963595; active = well fitted inhibition curve with a large enough effect in the signal ratio in the repeat runs, with a control signal flat; the % refers to the signal ratio)
Sequence of D(2) dopamine receptor (Homo sapiens) (P14416 whole entry, looked up): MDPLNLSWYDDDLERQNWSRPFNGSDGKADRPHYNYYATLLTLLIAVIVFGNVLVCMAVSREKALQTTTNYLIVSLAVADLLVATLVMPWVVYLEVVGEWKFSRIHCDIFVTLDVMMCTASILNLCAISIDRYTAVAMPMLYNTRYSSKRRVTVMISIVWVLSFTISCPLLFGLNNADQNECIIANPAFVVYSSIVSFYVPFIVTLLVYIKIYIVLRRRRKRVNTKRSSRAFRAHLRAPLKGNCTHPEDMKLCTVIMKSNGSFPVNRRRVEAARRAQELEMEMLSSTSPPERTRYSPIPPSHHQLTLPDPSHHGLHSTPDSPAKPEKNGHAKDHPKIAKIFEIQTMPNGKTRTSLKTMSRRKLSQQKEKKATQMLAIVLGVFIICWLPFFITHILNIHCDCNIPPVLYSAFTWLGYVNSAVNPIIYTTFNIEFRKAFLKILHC
In short: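 Antagonist mode in DRD2-HEK293 cells: after compound addition with 0.1 mM Ro20-1724, cells received quinpirole (12 nM) and NKH477 (200 nM) for 30 min at room temperature; HTRF cAMP read after 1 h detection.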

[16] = biological target: Beta-2 adrenergic receptor (Homo sapiens) (UniProt P07550); assay: Adrenergic beta2 receptor (ADRB2) small molecule antagonists, cell-based qHTS assay (AID 1963592); note: series mostly up to about 92 µM; nearly all actives have a fitted effect of over 50% in size
Sequence of Beta-2 adrenergic receptor (Homo sapiens) (P07550 whole entry, looked up): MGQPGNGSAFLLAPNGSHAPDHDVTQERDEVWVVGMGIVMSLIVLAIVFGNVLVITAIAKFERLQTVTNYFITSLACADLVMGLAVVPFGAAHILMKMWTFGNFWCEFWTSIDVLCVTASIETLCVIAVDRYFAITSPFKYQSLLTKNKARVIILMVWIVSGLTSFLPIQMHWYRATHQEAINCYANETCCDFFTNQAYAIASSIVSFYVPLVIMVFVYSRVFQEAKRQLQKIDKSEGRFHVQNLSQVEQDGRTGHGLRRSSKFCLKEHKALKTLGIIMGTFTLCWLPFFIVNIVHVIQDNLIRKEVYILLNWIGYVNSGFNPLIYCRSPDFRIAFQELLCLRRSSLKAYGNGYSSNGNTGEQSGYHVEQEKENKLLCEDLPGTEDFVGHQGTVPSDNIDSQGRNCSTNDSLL
In short: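 Assay format: CHO-ADRB2 cells, 18-20hr seeding at 37C/5% CO2, then compound plus 1nM isoproterenol agonist mix for 0.5hr RT. Homogeneous time-resolved fluorescence cAMP detection after 1hr, expressed as 665/615 nm ratio.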

[17] = biological target: Beta-2 adrenergic receptor (Homo sapiens) (UniProt P07550); assay: Adrenergic beta2 receptor (ADRB2) small molecule agonists, cell-based qHTS assay (AID 1963593);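 note: CHO cells stably overexpressing human ADRB2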
In short: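 CHO cells stably over-expressing ADRB2 were plated overnight at 37C, then dosed with compounds plus a stimulation mix containing 100uM IBMX and 25uM Ro-20-1724 for 0.5hr at room temperature. cAMP was measured by HTRF competition, 1hr.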

[18] = biological target: D(2) dopamine receptor (Homo sapiens) (UniProt P14416); assay: Dopamine D2 receptor (DRD2) small molecule agonists, cell-based qHTS assay (AID 1963594); note: nearly all actives have a fitted effect of over 35% in size
In short: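 HEK293 cells stably expressing human DRD2, pre-treated with PDE inhibitor Ro20-1724 (0.1 mM final) and compound 10 min at room temperature, then stimulated with NKH477 (200nM […]) for 30 min. cAMP read by HTRF (665/620 nm).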

Measured: Potency

COc1cc(C[C@@H](C)N)c(OC)cc1C
active: [9] 0.0013 µM | [10] 0.0105 µM
not listed: [16] | [17] | [18]
inactive: all other assays above

CNN
inactive: all assays above

CCOP(=O)(O)C(N)=O
not listed: [17]
inactive: all other assays above

CCOP(=S)(OCC)Oc1ccc(Cl)cc1Cl
active: [6] 45.8 µM
inactive: all other assays above

Cc1cc(OC(=O)N(C)C)nn1C(=O)N(C)C
not listed: [15] | [17]
inactive: all other assays above

CC1C(=O)C[C@]2(C(C)C)C[C@H]12 (stereo partly drawn)
not listed: [14] | [17]
inactive: all other assays above

CC(C)[C@]12CC(=O)[C@H](C)[C@H]1C2
not listed: [14]
inactive: all other assays above

Oc1c(Cl)cccc1Cl
inactive: all assays above

Nc1ccc(Sc2ccc(N)cc2)cc1
active: [2] 68.6 µM
not listed: [17] | [18]
inactive: all other assays above

O=C(CBr)c1ccccc1
active: [2] 69 µM
not listed: [17]
inactive: all other assays above

FC(Cl)(Cl)C(F)(Cl)Cl
not listed: [17]
inactive: all other assays above

Cc1cccc(C)c1NC1=NCCCS1
not listed: [17] | [18]
inactive: all other assays above

O=P(O)(O)c1ccccc1
not listed: [17]
inactive: all other assays above

O=C(N[C@H]1CN2CCC1CC2)c1ccc2c(c1)OCCO2
not listed: [14]
inactive: all other assays above

Nc1ccc2c(c1)Cc1ccccc1-2
not listed: [12] | [13] | [15] | [16] | [17]
inactive: all other assays above

COCc1cnc(C2=NC(C)(C(C)C)C(=O)N2)c(C(=O)O)c1 (stereo not drawn)
not listed: [8] | [18]
inactive: all other assays above

CC(C)(C)OC(=O)c1ncn2c1[C@@H]1CCCN1C(=O)c1c(Br)cccc1-2
not listed: [10] | [13] | [14] | [17]
inactive: all other assays above
